Screening results from PubChem.
USP17 block = inhibitors of human USP17 deubiquitinase; inhibition, % at 50 µM; 47,000 tested, 6.5% active; Ubiquitin carboxyl-terminal hydrolase 17-like protein 5 (Homo sapiens), A8MUK1; purified USP17, Ub-rhodamine cleavage fluorescence, 3 h
Target sequence (A8MUK1 whole entry, looked up): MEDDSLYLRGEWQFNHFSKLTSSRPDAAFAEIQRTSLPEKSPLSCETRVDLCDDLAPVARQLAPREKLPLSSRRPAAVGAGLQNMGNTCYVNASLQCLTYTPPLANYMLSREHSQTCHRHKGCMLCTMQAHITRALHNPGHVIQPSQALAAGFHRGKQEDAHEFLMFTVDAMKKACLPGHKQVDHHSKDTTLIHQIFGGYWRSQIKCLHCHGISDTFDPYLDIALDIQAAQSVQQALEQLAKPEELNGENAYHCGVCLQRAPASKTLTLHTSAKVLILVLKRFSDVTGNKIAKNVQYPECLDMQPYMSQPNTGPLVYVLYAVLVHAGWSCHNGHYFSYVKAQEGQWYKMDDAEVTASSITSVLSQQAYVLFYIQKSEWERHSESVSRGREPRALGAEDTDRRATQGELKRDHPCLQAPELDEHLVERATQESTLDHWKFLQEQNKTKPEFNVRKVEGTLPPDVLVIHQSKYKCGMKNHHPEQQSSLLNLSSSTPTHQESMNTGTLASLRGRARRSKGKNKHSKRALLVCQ
UCHL1 inh = inhibitors of human UCHL1 deubiquitinase. Ubiquitin carboxyl-terminal hydrolase isozyme L1 (Homo sapiens), P09936. purified UCHL1, Ub-rhodamine cleavage fluorescence. inhibition, % at 20 µM. 47,000 tested, 0.2% active
USP7 block = inhibitors of human USP7 deubiquitinase; purified USP7, Ub-rhodamine cleavage fluorescence; inhibition, % at 20 µM; 47,000 tested, 0.3% active; AID 1645854, 2021
USP8 inh = inhibitors of human USP8 deubiquitinase; inhibition, % at 20 µM; 47,000 tested, 4.2% active; AID 1645853, 2021; purified USP8, Ub-rhodamine cleavage fluorescence, 30 min; Ubiquitin carboxyl-terminal hydrolase 8 (Homo sapiens), P40818
USP10 block = inhibitors of human USP10 deubiquitinase | Ubiquitin carboxyl-terminal hydrolase 10 (Homo sapiens), Q14694 | purified USP10, Ub-rhodamine fluorescence, 60 min | inhibition, % at 20 µM | 47,000 tested, 1.1% active
OTUD3 inh = inhibitors of human OTUD3 deubiquitinase. OTU domain-containing protein 3 (Homo sapiens), Q5T2D3. purified OTUD3, Ub-rhodamine fluorescence, 2 h. inhibition, % at 25 µM. 47,000 tested, 0.7% active
Active calls of the source: *; . = not tested or not shown. Sampled rows, rich in hits. Any-hit rate of the full collection: about 9.2%. Rule as the data show it: active = inhibition above about 30%; inactive = the rest.

SMILES | USP17 block | UCHL1 inh | USP7 block | USP8 inh | USP10 block | OTUD3 inh
Cc1ccc(CNC(=O)CCC(=O)NCc2ccc3c(c2)OCO3)o1 | 38.5* | 0.8 | 1.6 | -17.5 | -0.3 | 3.6
COc1ccc(CC(=O)Nc2c(NCc3ccccc3)c3ccccc3oc2=O)cc1 | 85.2* | 4.2 | 21.1 | 91.5* | 20.6 | 13.6
CCC(C)c1ccc(NC(=O)CN(C=C2NC(=O)c3ccccc3N2)CC)cc1 (configuration not stated) | 1.0 | 3.2 | -0.5 | 0.5 | 3.9 | -2.3
O=C(Nc1nc2c(s1)CCC2C(=O)Nc1ccc2c(c1)OCO2)c1ccccc1 (configuration not stated) | 24.7 | 1.6 | 0.3 | 38.3* | 9.1 | 6.1
COc1cccc(C(=O)Oc2ccc3c(C)c(C)c(=O)oc3c2)c1 | 49.2* | 2.8 | 5.9 | 10.3 | -1.8 | 9.9
CN1CCN(c2ncc(NC(=O)c3ccccc3F)cn2)CC1 | -25.3 | -3.0 | 0.1 | -11.8 | -3.9 | -8.2
O=C(Nc1cccc(OC(=O)c2ccc3c(c2)OCO3)c1)c1ccccc1 | -23.3 | 3.1 | -0.1 | -232.5 | 9.3 | -3.5
Cc1nc(C2CCN(Cc3cnc(C(C)C)nc3)CC2)nc2c1CCC(=O)N2C | -6.2 | -1.3 | 2.3 | -25.5 | -0.7 | 7.5
COc1cc2nc(NC(=O)c3ccc(F)cc3Cl)sc(=O)c2cc1OC | 62.4* | 6.2 | -5.5 | 26.5 | 4.9 | 19.5
CCOC(=O)c1cc2c(ccn2-c2ccc(F)cc2)n1CC(=O)NC1CCCCC1 | 25.3 | -2.8 | 0.0 | 26.6 | -6.3 | 16.3
Cc1ccc(C(=O)Nc2ncc3c(n2)CC(C)(C)CC3=O)cc1 | 19.9 | 6.2 | 4.7 | 12.2 | 1.3 | 7.5
CCn1c(SCC(=O)NC2CCCCC2)nc2ccccc21 | 0.4 | 0.3 | -18.0 | -12.0 | -0.8 | 1.7
COc1ncccc1CN1CCC2(CC1)CCN(c1ncccn1)CC2 | -16.8 | -2.4 | 0.7 | -113.5 | 0.7 | -3.8
Cc1ccccc1CNC(=O)c1ccc(-c2ccc(N3CCCC3)nn2)cc1 | 47.7* | -0.1 | 3.2 | 3.7 | 9.9 | -12.5
COc1ccc(CC(=O)Nc2cc(-c3ccccn3)no2)cc1 | -16.9 | -1.0 | 0.1 | -12.0 | -1.0 | -7.2
Cc1nn(C)c(Cl)c1C1CCCN1CC(=O)NC1CCCCC1 (configuration not stated) | -20.1 | -5.0 | -6.5 | -10.2 | -3.9 | -16.7
c1ccc2oc(CN3CC[C@H](c4nnc(-c5ccncc5)o4)C3)cc2c1 | -37.0 | -2.2 | -10.3 | 34.1* | -5.9 | -8.6
CC(=O)Nc1ccc(S(=O)(=O)NCCn2c(C)cc3ccccc32)cc1 | 34.4* | -22.7 | -25.0 | -62.1 | -3.8 | -39.8
CC1OC1C(=O)[C@]1(O)[C@H](C)[C@@H](O)[C@@]23O[C@@]2([C@H](O)c2c(O)cccc2C3=O)[C@H]1O (some centres not stated) | 72.6* | 0.8 | 6.2 | -6.8 | -3.4 | 9.3
Cc1nn(-c2ccccc2)c2[nH]c(=O)c(CNCc3ccc(F)cc3)cc12 | 11.2 | 1.1 | 2.7 | 55.5* | -0.2 | 3.5
O=C(Cn1cncc(-c2nc(-c3ccccc3)cs2)c1=O)N1CCCC1 | 6.1 | -0.6 | 0.0 | 2.9 | -0.1 | 0.3
CCN(CC)S(=O)(=O)c1ccc2[nH]c(=O)cc(C(=O)Nc3ccc4c(c3)OCO4)c2c1 | -22.8 | -0.5 | 1.2 | 59.5* | 16.1 | 0.1
Cc1ccc(S(=O)(=O)Nc2cc3[nH]c(=O)[nH]c3cc2C)c(C)c1 | -0.6 | -1.7 | 1.4 | 0.0 | -2.0 | -17.1
Cc1cc(C)nc(-n2nc(C)cc2NC(=O)c2cccc(Cl)c2)n1 | 4.2 | -0.8 | 1.5 | -14.2 | 0.1 | -0.4
Cc1ccc(CNC(=O)c2ccc(-c3ccc(N4CCOCC4)nn3)cc2)o1 | 1.8 | 0.2 | -3.7 | 3.5 | 5.5 | -0.9
SMILES | USP17 block | UCHL1 inh | USP7 block | USP8 inh | USP10 block | OTUD3 inh
Cc1ccccc1C(=O)Nc1ccc(Cc2ccc(NC(=O)c3ccccc3C)c(O)c2)cc1O | 55.4* | 0.0 | 4.1 | 42.6* | 1.9 | -10.8
O=C(Cn1c(=O)c2ccccc2c2ccccc21)Nc1ccc2c(c1)OCO2 | 52.5* | 9.4 | 27.4 | 87.4* | 42.3* | 33.3*
Cc1cc(NC(=O)CSc2ncc(-c3cccc([N+](=O)[O-])c3)n2-c2cccc(Cl)c2)no1 | 9.7 | -2.4 | 11.6 | 55.5* | 63.5* | 8.3
Cc1nc2sc(C(=O)Nc3ccccc3Br)c(N)c2c(C)c1C | 46.0* | -0.5 | 9.2 | 22.8 | 8.7 | 10.0
COc1ccccc1-c1cc2c(=O)n(Cc3nc(-c4ccc(F)cc4)no3)ccn2n1 | -0.8 | 5.1 | 9.2 | -1.5 | -0.4 | -0.2
CC(C)Cn1c(=O)c2nscc2n(CC(=O)Nc2ccccc2)c1=O | 26.1 | 14.8 | -42.3 | 62.7* | -9.1 | 13.4
COc1ccc(Cl)cc1NC(=O)NC1CC(=O)N(c2cccc(F)c2)C1 (configuration not stated) | 7.7 | 5.1 | -29.6 | 13.3 | 5.4 | 6.9
O=C(Nc1ccc(F)cc1F)C1CCCN(S(=O)(=O)N2CCCCCC2)C1 (configuration not stated) | -7.6 | 3.7 | -2.0 | 12.3 | -1.4 | -0.5
COC(=O)c1ccc(NS(=O)(=O)c2c[nH]c3ccc([N+](=O)[O-])cc23)cc1 | 45.0* | 1.6 | 5.8 | 16.9 | 14.9 | 1.6
O=C(c1ccc(OC2CCN(C(=O)C3CCCCC3)CC2)nc1)N1CCOCC1 | -23.6 | -4.1 | -4.2 | -11.5 | 0.4 | -1.4
CC(=O)Nc1ccc([C@H]2OCC(=O)N(C3CCOCC3)[C@@H]2CO)cc1 | 24.3 | 6.5 | 3.9 | 8.9 | -2.0 | 5.4
O=C(c1ccc(Cl)cc1)N1CCCn2c1nc1ccccc12 | -1.6 | -1.9 | -58.3 | 2.9 | 1.2 | -4.2
O=C(NCCCN1CCc2ccccc2C1)c1cc2c(s1)CS(=O)(=O)C2 | 62.0* | -6.2 | -0.3 | 46.1* | -11.0 | -16.2
COc1ccc(Nc2cc(-c3cccc(C(F)(F)F)c3)nc(-c3ccncc3)n2)cc1 | . | -0.9 | 2.9 | 37.8* | -3.4 | -2.8
CCCC[C@@H](C)/C=C(C)/C=C(\C)C(=O)NC1=C[C@](O)(/C=C/C=C/C=C/C(=O)NC2=C(O)CCC2=O)[C@@H]2O[C@@H]2C1=O | 73.3* | 34.5* | 25.6 | -2.0 | 6.3 | 68.7*
COc1cccc(C(=O)Oc2ccc3c(=O)c(-c4ccc(OC)c(OC)c4)coc3c2)c1 | 79.5* | -2.6 | 5.0 | 3.9 | 2.5 | -6.0
